The full list was thinned out, with hits kept by preference.
FECH block: inhibitors of human ferrochelatase; P22830; AID 1671448; purified FECH, Ni-mesoporphyrin absorbance 550 nm; calls only at 10 µM (by protocol); hit rate 3.3% among 20,000;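 active means enzyme reaction rate more than 3 SD below the solvent-only control wells on the same plate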;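 further: lower slope than DMSO wells means FECH inhibition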
Target sequence (P22830 whole entry, looked up): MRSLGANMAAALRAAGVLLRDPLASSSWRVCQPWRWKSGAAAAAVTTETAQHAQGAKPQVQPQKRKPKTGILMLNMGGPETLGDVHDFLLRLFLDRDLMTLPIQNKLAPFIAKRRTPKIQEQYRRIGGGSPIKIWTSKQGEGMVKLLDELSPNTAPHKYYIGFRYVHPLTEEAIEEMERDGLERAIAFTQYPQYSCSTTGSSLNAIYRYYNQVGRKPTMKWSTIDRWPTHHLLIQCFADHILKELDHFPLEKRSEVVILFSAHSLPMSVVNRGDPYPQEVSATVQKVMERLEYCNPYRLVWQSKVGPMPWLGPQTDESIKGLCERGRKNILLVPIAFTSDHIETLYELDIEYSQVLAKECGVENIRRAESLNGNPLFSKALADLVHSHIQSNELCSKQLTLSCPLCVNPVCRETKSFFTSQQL
Numbers without * were called inactive; i = inactive; + = active, no number.

SMILES | FECH block
Cc1cc(C)n(CC(C)NC(=O)CC23CC4CC(CC(C4)C2)C3)n1 (stereo not given) | i
CCc1cc(Sc2ccccc2NC(=O)c2cccc(C)c2)n2ncnc2n1 | i
CC(C)CCNC(=O)C1CCN(c2ccc(-c3ccccc3)nn2)CC1 | i
O=C1CN(Cc2ccc(F)cc2)S(=O)(=O)c2ccccc2N1Cc1ccccc1 | i
CCc1cc(CN(C)C(=O)CN2C(=O)c3ccccc3C2=O)on1 | +
Cc1ccc(N2C(=O)CCS2(=O)=O)cc1S(=O)(=O)Nc1cccc(C(F)(F)F)c1 | i
CC(C)n1cc(CN2CCC3(CC2)CN(C)CCN3C)c2ccccc21 | i
COc1ccc(Cl)cc1S(=O)(=O)NCc1nc2cccnc2n1C1CCCCC1 | i
O=C1NCC(=O)N2CCN(C(=O)c3ccc(CN4CCCCC4)cc3)CC12 (stereo not given) | i
CCN1C(SCC(=O)Nc2cc(C)ccc2OC)=NS(=O)(=O)c2ccccc21 | +
Cc1ccc(C(C)NC(=O)CN2CCC(OCc3cccnc3)CC2)cc1 (stereo not given) | i
Cc1cc(C)cc(-n2c(CN3CCN(S(=O)(=O)c4ccc(C)cc4C)CC3)nc3cccnc32)c1 | i
Cc1ccc(NC(=O)CN2CCCN(Cc3cccc(C)c3)S2(=O)=O)cc1 | +
CCc1c(C)nc2ncnn2c1Sc1ccc(NC(=O)Nc2cc(OC)cc(OC)c2)cc1 | i
CCOc1ccccc1C(=O)Nc1ccccc1SCc1cc(=O)n2c(ncn2C(C)C)n1 | i
Cc1ccc(NC(=O)CC(=O)NCCSc2nccn2C)c(C)c1 | i
CC(=O)Nc1ccc(S(=O)(=O)N2CCN(c3nc(C)cc(N4CCCC4)n3)CC2)cc1 | i
Cc1cccc(CN2CCCN(CC(=O)Nc3cc(C)cc(C)c3)S2(=O)=O)c1 | +
Cc1ccc(Cl)cc1NC(=O)CN1CCN(Cc2ccc(F)cc2Cl)S1(=O)=O | i
Cc1ccc(CNC(=O)C2CCCN2S(=O)(=O)c2cc3c(cc2C)NC(=O)CO3)cc1 (stereo not given) | i
CCc1cccc(NC(=O)CN2CCCN(Cc3ccc(OC)cc3)S2(=O)=O)c1 | i
O=C(CN1CCCN(Cc2cccc(F)c2)S1(=O)=O)Nc1ccc(F)cc1 | i
COc1ccc(CN2CCCN(CC(=O)Nc3ccc(OC)cc3)S2(=O)=O)cc1 | i
O=C(NC1CC1)C1CCN(c2ccc(-c3cccs3)nn2)CC1 | i
Cc1cccc(N(CC(=O)N(C)Cc2n[nH]c3c2CCCCC3)S(C)(=O)=O)c1 | i
SMILES | FECH block
Cc1cccc(S(=O)(=O)N2CCN(c3nc(C)cc(N(C)C)n3)CC2)c1 | i
Cc1ccc(C2=CC(c3ccc(C)cc3)n3nc(NS(=O)(=O)c4ccccc4)nc3N2)cc1 (stereo not given) | +
CCc1c(C)nc2ncnn2c1Sc1ccc(NC(=O)Nc2cc(C)ccc2OC)cc1 | i
NS(=O)(=O)c1ccc(CCNC(=O)CCN2C(=O)c3cccnc3Sc3ccccc32)cc1 | +
CCc1c(C)nc2ncnn2c1Sc1ccc(NC(=O)NCc2ccccc2)cc1 | +
CCc1cccc(NC(=O)CSc2cc(Oc3cc(C)cc(C)c3)ncn2)c1 | +
Cc1ccc(CN2CCC=C(CCNC(=O)N3CCOCC3)C2)cc1 | i
CCN(Cc1ccc(S(C)(=O)=O)cc1)CC1CCCO1 (stereo not given) | i
Cc1ccc(C2=CC(c3ccccc3Cl)n3nc(NS(C)(=O)=O)nc3N2)cc1 (stereo not given) | i
CC1CCN(C(=O)c2nc3ccccc3n(C)c2=O)CC1 | i
O=c1cc(CNc2cccc(C(F)(F)F)c2)nc2nc(NCc3ccccc3)[nH]n12 | i
COc1ccc(OCC(=O)Nc2cccc(OCc3cc(=O)n4cc(Cl)ccc4n3)c2)cc1 | i
Cc1ccc(S(=O)(=O)NCCn2c(C(F)(F)F)nc3cccnc32)c(C)c1 | +
Cc1ccccc1-c1cc(O)c2c(c1)CN(C(=O)c1ccnc(N)c1)CCO2 | i
COc1cccc(Nc2nc(NCC3CCCO3)nc3c2cnn3-c2ccccc2)c1 (stereo not given) | i
Cc1ccc(Cl)cc1NCc1nc2nc3c(c(=O)n2[nH]1)CCC3 | +
CCn1c(C2CCN(C(=O)CCCn3ccnc3)CC2)n[nH]c1=O | i
CCc1nc(OCC(=O)NCc2cc(OC)ccc2OC)c2c(-c3ccc(F)cc3)noc2n1 | i
CCOc1ccccc1C(=O)Nc1ccc(Sc2c(CC)c(C)nc3ncnn23)cc1 | +
Cc1ccc(C)c2c1NC(=O)C2CC(=O)NCc1ccc2c(c1)OCO2 (stereo not given) | i
CCc1ccc(Cn2c(CNS(=O)(=O)c3ccc(C)cc3)nc3cccnc32)cc1 | i
CCCCOc1ccc(S(=O)(=O)N2CCN(c3nc(C)cc(N4CCCC4)n3)CC2)cc1 | +
CCc1c(C)nc2ncnn2c1Sc1ccc(NC(=O)Nc2ccc3c(c2)OCCO3)cc1 | +
CS(=O)(=O)N1CCCc2cc(C(=O)Nc3ccc(S(N)(=O)=O)cc3)ccc21 | i
O=C(Nc1ccccn1)C1CCN(c2ccc(-c3cccs3)nn2)CC1 | i
SMILES | FECH block
Cc1nc(N2CCC(O)(Cn3ccnc3)CC2)c2cnn(C)c2n1 | i
CCN1C(SCC(=O)Nc2cc(Cl)ccc2OC)=NS(=O)(=O)c2ccccc21 | i
COC(=O)c1cc(S(=O)(=O)N2CCCC2C(=O)NCc2ccccn2)cn1C (stereo not given) | i
CC(C)(C)CNC(=O)c1nc[nH]c1C(=O)NCC(C)(C)C | i
O=c1ccc(-c2ccc(Cl)c(S(=O)(=O)N3CCCCC3)c2)n[nH]1 | i
CCc1cc(Sc2ccc(NC(=O)C3CC3)cc2)n2ncnc2n1 | i
Cc1ccc(-c2nc3cccnc3n2CCNS(=O)(=O)c2c(C)cc(C)cc2C)cc1 | i
Cc1cc(C)n2nc(CN(C(=O)CC(C)C)c3ccccc3)nc2n1 | i
Cc1cccc(NCc2cc(=O)n3[nH]c(NCc4ccccc4)nc3n2)c1C | i
CCCc1ccc(S(=O)(=O)NCc2nc3cccnc3n2Cc2ccc(F)cc2)cc1 | i
COc1ccc(NC(=O)CN2CCCN(Cc3ccccc3)S2(=O)=O)cc1Cl | i
COc1ccc(CNc2nc3nc(CN4CCN(c5ccccc5)CC4)cc(=O)n3[nH]2)cc1 | i
COc1cc(NC(=O)CSc2cc(Oc3cc(C)cc(C)c3)ncn2)cc(OC)c1 | +
Cn1cc(CN(Cc2ccc(CO)o2)C2CC2)cn1 | +
CCOc1ccc(-c2cnc(-c3cccc(OCC(N)=O)c3)[nH]2)cc1 | i
CCCc1c(C)nc2ncnn2c1Sc1ccc(NC(=O)c2ccccc2Cl)cc1 | +
CC(C)C(C)N(Cc1cnc[nH]1)Cc1ccco1 (stereo not given) | i
Cc1cccc(NC(=O)CCNC2CCN(C(=O)C3CCCO3)CC2)c1 (stereo not given) | i
NC(=O)c1cncc(N2CCCC(C(=O)c3ccc4ccccc4c3)C2)n1 (stereo not given) | i
Cc1ccc(NS(=O)(=O)c2ccc3c(c2)CCN3C(=O)CCC(=O)N2CCOCC2)cc1C | i
COc1cc(-c2c(Nc3ccccc3)oc3c2c(=O)n(C)c(=O)n3C)cc(OC)c1OC | i
Cc1ccccc1Oc1ncccc1CNC(=O)Cn1cccnc1=O | i
COc1cccc(C(=O)N(C)C(C)c2c(C)n[nH]c2C)c1OC (stereo not given) | i
Cc1sc2ncnc(N(C)Cc3ncc[nH]3)c2c1C | i
CCN(CC)C1CCN(C(=O)CCC(=O)NC2CCCCCCC2)C1 (stereo not given) | +
COc1ccc(Cl)cc1NCc1nc2nc3c(c(=O)n2[nH]1)CCC3 | i
Cc1ccc(NS(=O)(=O)c2cc(N3C(=O)CCS3(=O)=O)ccc2C)cc1Br | i

Screens as filed in PubChem BioAssay.
